Laboratory results reported in PubChem BioAssay (NCATS).
Inconclusive results are not listed. Unmarked numbers belong to inactive results. The source made the active and inactive calls. Calls come from the whole dose curve; as a rule, active = well fitted inhibition curve with a large enough effect; inconclusive = small, poorly fitted or top-dose-only effect; inactive = flat fitted curve, though single readings scatter.

Each molecule was assayed on CP250 (assay: qHTS profiling for inhibitors of Plasmodium falciparum proliferation (AID 504749; note: nearly all actives have a fitted effect of over 60% in size;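 for activity, negative = inhibition: 0% = DMSO vehicle and full inhibition = artemisinin control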)). Conditions: P. falciparum in erythrocytes, SYBR Green DNA, 72 h; series mostly up to 28.7 µM; activity, negative = inhibition: at the top concentration.
How it was run: (§1)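 Parasite proliferation within erythrocytes, 72 h exposure. Endpoint: SYBR Green I fluorescence after overnight lysis at room temperature. Controls: 0.29 uM artemisinin, DMSO.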
Potency is the fitted concentration of half-maximal effect.

Compound | activity, negative = inhibition | Potency
CCCN1CCC[C@H](c2cccc(O)c2)C1 | 0.824% | –
O=C(O)COc1ccccc1 | 2.03% | –
O=[N+]([O-])c1ccc([As](=O)(O)O)cc1 | – | 7.08 µM (active)
O=C(O)C(Cl)Cl | 13.9% | –
Cc1cc(O)ccc1Cl | 2.42% | –
CN(C)[C@@H]1C(=O)C(C(N)=O)=C(O)[C@@]2(O)C(=O)C3=C(O)c4c(O)cccc4[C@@](C)(O)[C@H]3[C@H](O)[C@@H]12 | -13.3% | –
COC(=O)[C@@H](N)CCCN=C(N)N[N+](=O)[O-] | 8.37% | –
c1ccc(C2(c3ccccc3)CC2C2=NCCN2)cc1 (configuration not stated) | -14.3% | –
CN1C2CCC1CC(OC(=O)c1cc(Cl)cc(Cl)c1)C2 (configuration not stated) | -5.07% | –
CCCCCCCCCCCCCCCC[N+](C)(C)C | – | 8.91 µM (active)
CN[C@@H]1C[C@@H](c2ccc(Cl)c(Cl)c2)c2ccccc21 | -21.8% | –
CCCCc1ccc(C(=O)O)nc1 | 3.22% | –
Cc1ccc(Cl)c(O)c1 | 5.98% | –
CC(C)NC(C)Cc1ccc(I)cc1 (configuration not stated) | -3.43% | –
CC(=O)[O][Hg][c]1ccccc1 | – | 7.08 µM (active)
C=CCN1CC[C@]23CCCCC2[C@H]1Cc1ccc(O)cc13 (some centres not stated) | 8.81% | –
NC(=O)CN1CC(O)CC1=O (configuration not stated) | 5.9% | –
C1CCC(NC2CCCCC2)CC1 | 9.05% | –
C#CC1(O)CCC2C3CCC4=CC(=O)CCC4(C)C3CCC21C (configuration not stated) | 3.7% | –
CC[N+]1(CCOC(=O)C(O)(c2ccccc2)c2ccccc2)CCCCC1 | -2.18% | –
CCCCCCCCCC(CC)c1ccc(S(=O)(=O)O)cc1 (configuration not stated) | 0.471% | –
NC1=NC(=O)N2CC12 (configuration not stated) | -21.2% | –

Each molecule was assayed on CP252 in the same assay as above. Conditions: P. falciparum in erythrocytes, SYBR Green DNA, 72 h; series mostly up to 28.7 µM; activity, negative = inhibition: at the top concentration.
How it was run: as §1

Compound | activity, negative = inhibition | Potency
CCCN1CCC[C@H](c2cccc(O)c2)C1 | -3.51% | –
C[C@]12CCC(=O)C(O)=C1CC[C@@H]1[C@H]3CCC(=O)[C@@]3(C)CC[C@@H]12 | -18.5% | –
O=C(O)COc1ccccc1 | -0.692% | –
O=[N+]([O-])c1ccc([As](=O)(O)O)cc1 | – | 7.08 µM (active)
O=C(O)C(Cl)Cl | 0.948% | –
Cc1cc(O)ccc1Cl | -9.15% | –
COC(=O)[C@@H](N)CCCN=C(N)N[N+](=O)[O-] | 4.78% | –
c1ccc(C2(c3ccccc3)CC2C2=NCCN2)cc1 (configuration not stated) | -16.4% | –
CN1C2CCC1CC(OC(=O)c1cc(Cl)cc(Cl)c1)C2 (configuration not stated) | -15.7% | –
CCCCc1ccc(C(=O)O)nc1 | -13.7% | –
Cc1ccc(Cl)c(O)c1 | -3.48% | –
CC(C)NC(C)Cc1ccc(I)cc1 (configuration not stated) | -13.5% | –
CC(=O)[O][Hg][c]1ccccc1 | – | 8.91 µM (active)
C=CCN1CC[C@]23CCCCC2[C@H]1Cc1ccc(O)cc13 (some centres not stated) | 3.2% | –
NC(=O)CN1CC(O)CC1=O (configuration not stated) | 0.228% | –
C1CCC(NC2CCCCC2)CC1 | 0.888% | –
C#CC1(O)CCC2C3CCC4=CC(=O)CCC4(C)C3CCC21C (configuration not stated) | 4.37% | –
CC[N+]1(CCOC(=O)C(O)(c2ccccc2)c2ccccc2)CCCCC1 | -19.4% | –
CCCCCCCCCC(CC)c1ccc(S(=O)(=O)O)cc1 (configuration not stated) | 2.8% | –
NC1=NC(=O)N2CC12 (configuration not stated) | -29.3% | –
